Here are results for 38 compounds from PubChem BioAssay (NCI).

About 83,000 compounds went through this panel and 20% of them were active in at least one assay; those are over-represented in the sample as a whole.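 The test compound was applied at a single concentration to cells in 96-well plates for 48 hours, and percent growth was recorded.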 The source made the active and inactive calls. How the source made its calls: active means growth percent below 10; inactive means the rest.

The first assay deals with T-47D breast. Briefly: NCI-60 one-dose screen, 48 h (100 = growth as untreated, 0 = no growth, -100 = all killed). Conditions: 10 µM unless noted.
As for `C=C1C(=O)O[C@H]2[C@H]1CC/C(COC(=O)NCCc1ccc(Br)cc1)=C\CC[C@@]1(C)O[C@@H]21`, the growth is -21% (active).

For `COc1ccc(C(=O)/C=C/c2ccc(/C=C/c3cc(OC)c(OC)c(OC)c3)cc2)cc1`, the growth is 43.4% (inactive).

As to `COc1ccc(C2CC(=O)Nc3c2c(C)nn3-c2nc3ccccc3[nH]2)cc1OC` (stereo not given), the growth is 65.7% (inactive).

With `O=C(O)c1ccc(-n2cc(CNc3ccc(C(F)(F)F)cc3)c(-c3ccccc3)n2)cc1`, the growth was 79.2% (inactive).

On to `C=C1C(=O)O[C@H]2[C@H]1CC/C(COC(=O)NCCc1cccc(OC)c1)=C\CC[C@@]1(C)O[C@@H]21`, for which the growth was 20.4% (inactive).

As for `Nc1ccc(S(=O)(=O)c2ccc(Cl)cc2)cc1`, the growth was 104% (inactive).

As to `C/C(=C\c1csc(C)n1)[C@@H]1C[C@@H]2O[C@]2(C)CCC[C@H](C)[C@H](O)[C@@H](C)C(=O)C(C)(C)[C@@H](O)CC(=O)N1`, the growth is -21.8% (active).

`CCNC(=O)C1CCCN1C(=O)C(CCCN=C(N)N)NC(=O)C(CC(C)C)NC(=O)C(CC(C)C)NC(=O)C(Cc1ccc(O)cc1)NC(=O)C(CO)NC(=O)C(Cc1c[nH]c2ccccc12)NC(=O)C(Cc1cnc[nH]1)NC(=O)C1CCC(=O)N1` (stereo not given): the growth is 104% (inactive).

Turning to `O=C(O)C(=Cc1c2ccccc2cc2ccccc12)C(=O)O`, the growth was 90.5% (inactive).

Turning to `CCCCCCCCCCn1cc[n+](C)c1`, the growth was 24.6% (inactive).

Regarding `Cc1oc2ncnc(Nc3ccccc3)c2c1C(=O)NCCO`, the growth was 99.4% (inactive).

With `O=C(Nc1ccc(I)cc1)c1cc([N+](=O)[O-])ccc1O`, the growth was 29.9% (inactive).

As for `C[C@]12CC[C@@H]3c4cc(O)c(O)cc4CC[C@H]3[C@@H]1CC[C@@H]2O`, the growth is 30.4% (inactive).

For the compound `O=C1C2=C(C(=O)c3c(O)ccc(O)c31)N(c1cccnc1)Cc1ccccc1O2`, the growth is -28.4% (active).

On to `CCCCCCc1nc2c(c(C)nn2-c2ccccc2)c2c1CCCCC2`, for which the growth is 92.2% (inactive).

Turning to `COc1ccc(-c2nc3sccn3c2-c2ccnc(NCCCNS(=O)(=O)c3ccc(C)cc3)n2)cc1`, the growth is -6.34% (active).

For the compound `NC(=O)c1cccc(N2Cc3ccccc3OC3=C2C(=O)c2c(O)ccc(O)c2C3=O)c1`, the growth was -36.9% (active).

`Nc1cccc2c1CN(C1CCC(=O)NC1=O)C2=O` (stereo not given): the growth is 97.5% (inactive).

For the compound `COc1ccc2c(c1)C(=O)/C(=C/c1ccc(O)cc1)O2`, the growth was 59.8% (inactive).

With `COc1cccc(-c2nc3sccn3c2-c2ccnc(NCCCNS(=O)(=O)c3ccc(F)cc3)n2)c1`, the growth is -8.19% (active).

For the compound `O=C1NCC(c2cc3ccccc3[nH]c2=O)Nc2ccccc21` (stereo not given), the growth is 91% (inactive).

As to `COC1=CC(c2ccc[nH]2)=N/C1=C\c1[nH]c(C)c(C(=O)CCCCC(=O)NCc2ccccc2)c1C`, the growth was 50.5% (inactive).

With `COc1ncc(-c2ccc3ncnc(Nc4cccc(Cl)c4)c3c2)cc1NS(=O)(=O)C1CC1`, the growth was -1.98% (active).

As for `C=C1C(=O)O[C@H]2[C@H]1CC/C(Cn1cc(-c3ccsc3)nn1)=C\CC[C@@]1(C)O[C@@H]21`, the growth was -62% (active).

For `C=C1C(=O)O[C@H]2[C@H]1CC/C(COC(=O)NCCc1ccc(OC)cc1)=C\CC[C@@]1(C)O[C@@H]21`, the growth is -5.43% (active).

Consider `CCN(C(=O)c1cc2ccccc2[nH]1)[C@H]1CCC[C@@H](NCc2ccc(OC)cc2)C1`, for which the growth was 82.7% (inactive).

Regarding `COc1ccc(C2NC3=C(CCCC3)C(C#N)(C#N)C2(C#N)C#N)cc1` (stereo not given), the growth is 49.2% (inactive).

With `CCCCCc1c(C)[nH]c(/C=c2\[nH]/c(=C3/C=c4ccccc4=N3)cc2OC)c1C`, the growth is -6.71% (active).

As to `O=C1CCC/C=C\C[C@H]2C=CC(=O)/C2=C/C[C@H](C/C=C\CC(F)(F)F)O1`, the growth is 6.6% (active).

With `COc1ccc(/C=C/C(=O)/C=C/c2cc3ccc(Cl)cc3[nH]c2=O)cc1`, the growth is 67.3% (inactive).

As for `N#Cc1c(NC(=O)c2ccc([N+](=O)[O-])o2)[n+]([O-])c2cc(F)c(F)cc2[n+]1[O-]`, the growth was 118% (inactive).

In the case of `CC(CCc1ccccc1)NC(=O)c1n[nH]c(=O)c2ccccc12` (stereo not given), the growth is 95.8% (inactive).

On to `COc1ccc(/C=C/c2cc(N3CCOCC3)c3cc(F)c(F)cc3n2)cc1OC`, for which the growth is 37.9% (inactive).

With `CC(C)C[C@H](NC(=O)Cn1ccc(NCc2ccccc2)cc1=O)B(O)O`, the growth is -14.6% (active).

In the case of `CCNc1nc(N2CC(=O)Nc3cc(OC)ccc32)c2ccccc2n1`, the growth is 11.6% (inactive).

With `COc1ccc(/C=C/c2nc(N3CCOCC3)c3nc(Cl)c(Cl)cc3n2)cc1OC`, the growth was 88.2% (inactive).

Turning to `O=S=Nc1ccc([N+](=O)[O-])cc1`, the growth is 76.2% (inactive).

A further assay has as its system BT-549 breast. The description is as above. Conditions: 10 µM unless noted.
Turning to `C=C1C(=O)O[C@H]2[C@H]1CC/C(COC(=O)NCCc1ccc(Br)cc1)=C\CC[C@@]1(C)O[C@@H]21`, the growth is -9.87% (active).

With `COc1ccc(C(=O)/C=C/c2ccc(/C=C/c3cc(OC)c(OC)c(OC)c3)cc2)cc1`, the growth was 41.6% (inactive).

On to `COc1ccc(C2CC(=O)Nc3c2c(C)nn3-c2nc3ccccc3[nH]2)cc1OC` (stereo not given), for which the growth is 75.5% (inactive).

For the compound `O=C(O)c1ccc(-n2cc(CNc3ccc(C(F)(F)F)cc3)c(-c3ccccc3)n2)cc1`, the growth is 99.1% (inactive).

In the case of `C=C1C(=O)O[C@H]2[C@H]1CC/C(COC(=O)NCCc1cccc(OC)c1)=C\CC[C@@]1(C)O[C@@H]21`, the growth is 27.8% (inactive).

Consider `Nc1ccc(S(=O)(=O)c2ccc(Cl)cc2)cc1`, for which the growth was 97.2% (inactive).

For `C/C(=C\c1csc(C)n1)[C@@H]1C[C@@H]2O[C@]2(C)CCC[C@H](C)[C@H](O)[C@@H](C)C(=O)C(C)(C)[C@@H](O)CC(=O)N1`, the growth was -45.3% (active).

Consider `CCNC(=O)C1CCCN1C(=O)C(CCCN=C(N)N)NC(=O)C(CC(C)C)NC(=O)C(CC(C)C)NC(=O)C(Cc1ccc(O)cc1)NC(=O)C(CO)NC(=O)C(Cc1c[nH]c2ccccc12)NC(=O)C(Cc1cnc[nH]1)NC(=O)C1CCC(=O)N1` (stereo not given), for which the growth is 113% (inactive).

On to `O=C(O)C(=Cc1c2ccccc2cc2ccccc12)C(=O)O`, for which the growth is 105% (inactive).

`Cc1oc2ncnc(Nc3ccccc3)c2c1C(=O)NCCO`: the growth was 90.1% (inactive).

On to `O=C(Nc1ccc(I)cc1)c1cc([N+](=O)[O-])ccc1O`, for which the growth is 34.3% (inactive).

With `C[C@]12CC[C@@H]3c4cc(O)c(O)cc4CC[C@H]3[C@@H]1CC[C@@H]2O`, the growth is 37.7% (inactive).

Regarding `O=C1C2=C(C(=O)c3c(O)ccc(O)c31)N(c1cccnc1)Cc1ccccc1O2`, the growth is -54.1% (active).

Turning to `CCCCCCc1nc2c(c(C)nn2-c2ccccc2)c2c1CCCCC2`, the growth was 113% (inactive).

In the case of `COc1ccc(-c2nc3sccn3c2-c2ccnc(NCCCNS(=O)(=O)c3ccc(C)cc3)n2)cc1`, the growth was 42.5% (inactive).

As to `NC(=O)c1cccc(N2Cc3ccccc3OC3=C2C(=O)c2c(O)ccc(O)c2C3=O)c1`, the growth is -56.8% (active).

Regarding `Nc1cccc2c1CN(C1CCC(=O)NC1=O)C2=O` (stereo not given), the growth is 105% (inactive).

Take `COc1cccc(-c2nc3sccn3c2-c2ccnc(NCCCNS(=O)(=O)c3ccc(F)cc3)n2)c1`: the growth is 29.6% (inactive).

For `O=C1NCC(c2cc3ccccc3[nH]c2=O)Nc2ccccc21` (stereo not given), the growth was 96.3% (inactive).

With `COC1=CC(c2ccc[nH]2)=N/C1=C\c1[nH]c(C)c(C(=O)CCCCC(=O)NCc2ccccc2)c1C`, the growth is 21.5% (inactive).

For the compound `C=C1C(=O)O[C@H]2[C@H]1CC/C(Cn1cc(-c3ccsc3)nn1)=C\CC[C@@]1(C)O[C@@H]21`, the growth was -56.3% (active).

On to `CCN(C(=O)c1cc2ccccc2[nH]1)[C@H]1CCC[C@@H](NCc2ccc(OC)cc2)C1`, for which the growth was 102% (inactive).

In the case of `COc1ccc(C2NC3=C(CCCC3)C(C#N)(C#N)C2(C#N)C#N)cc1` (stereo not given), the growth is 92.9% (inactive).

With `CCCCCc1c(C)[nH]c(/C=c2\[nH]/c(=C3/C=c4ccccc4=N3)cc2OC)c1C`, the growth was -35.2% (active).

For the compound `Nc1c(C(=O)Nc2cccc(Cl)c2Cl)sc2nc3c(cc12)C(=O)CCC3`, the growth is 95.3% (inactive).

In the case of `O=C1CCC/C=C\C[C@H]2C=CC(=O)/C2=C/C[C@H](C/C=C\CC(F)(F)F)O1`, the growth was -18% (active).

In the case of `COc1ccc(/C=C/C(=O)/C=C/c2cc3ccc(Cl)cc3[nH]c2=O)cc1`, the growth is 75.6% (inactive).

As for `N#Cc1c(NC(=O)c2ccc([N+](=O)[O-])o2)[n+]([O-])c2cc(F)c(F)cc2[n+]1[O-]`, the growth was 203% (inactive).

As to `CC(CCc1ccccc1)NC(=O)c1n[nH]c(=O)c2ccccc12` (stereo not given), the growth is 98.9% (inactive).

In the case of `COc1ccc(/C=C/c2cc(N3CCOCC3)c3cc(F)c(F)cc3n2)cc1OC`, the growth is 45.2% (inactive).

Regarding `CC(C)C[C@H](NC(=O)Cn1ccc(NCc2ccccc2)cc1=O)B(O)O`, the growth was 3.58% (active).

For the compound `COc1ccc(/C=C/c2nc(N3CCOCC3)c3nc(Cl)c(Cl)cc3n2)cc1OC`, the growth was 99.9% (inactive).

Regarding `O=S=Nc1ccc([N+](=O)[O-])cc1`, the growth is 91.8% (inactive).
